Source: PubChem BioAssay (National Center for Advancing Translational Sciences (NCATS))
A selection: hits, their analogues and other compounds. The true share with any hit is near 2.8%.
IP6K1 inh: Primary qHTS assay for small molecule inhibitors of Inositol hexaphosphate kinase 1 (IP6K1) | Inositol hexakisphosphate kinase 1 (Homo sapiens), Q92551 | IP6K1 kinase, ADP-Glo luminescence, 2 h; hits give low values | activity change, % (series mostly up to about 58 µM) | actives 0.81% (n = 140,000) | AID 1645851, 2021; in the data active means activity change below about -25%; further: on the % scale 0 is the no-effect control and ±100 the full control effect
Target sequence (Q92551 whole entry, looked up): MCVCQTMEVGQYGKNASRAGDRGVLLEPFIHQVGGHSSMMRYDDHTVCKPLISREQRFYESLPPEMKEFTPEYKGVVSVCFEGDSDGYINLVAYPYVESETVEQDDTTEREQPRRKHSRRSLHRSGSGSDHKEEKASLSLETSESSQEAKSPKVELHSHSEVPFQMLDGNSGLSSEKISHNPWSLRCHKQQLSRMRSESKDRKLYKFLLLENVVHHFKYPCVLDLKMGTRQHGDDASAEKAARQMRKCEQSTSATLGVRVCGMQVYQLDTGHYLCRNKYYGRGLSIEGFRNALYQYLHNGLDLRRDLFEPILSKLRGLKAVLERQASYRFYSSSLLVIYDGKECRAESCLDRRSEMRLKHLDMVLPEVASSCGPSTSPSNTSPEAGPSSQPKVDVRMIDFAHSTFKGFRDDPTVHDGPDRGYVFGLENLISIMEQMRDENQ
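ADP-Glo luminescence measures ADP made by human IP6K1 during a 2 h RT reaction with ATP/IP6 (mix at 1.3 mM/130 uM); top library doses 57.5 and 19.1 uM final.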
SNCA expr inhib: Primary qHTS assay for inhibitors of alpha-synuclein gene (SNCA) expression | HEK-293 SNCA-luciferase knock-in, luminescence, 24 h | Potency, µM (titrated, usually from 57.2 µM), without a hit: at the highest dose activity change, negative = inhibition, actives largely listed as inhibitors | actives 0.17% (n = 140,000) | AID 1671194, 2021;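 further: potency means the concentration at half of the fitted maximal effect; plate controls were DMSO cells for no effect and cell-free wells for full effect; nearly all actives have a fitted effect of over 45% in size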
SNCA viab count: GF-AFC viability counterscreen for inhibitors of alpha-synuclein gene (SNCA) expression. HEK-293-SNCA-luc viability, GF-AFC fluorescence, 24 h. Potency, µM (top dose mostly 57.1 µM), for the others: at the highest dose activity change, negative = cytotoxicity, most hits filed as cytotoxic. actives 0.12% (n = 150,000). AID 1671193, 2021;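 further: potency means the concentration at half of the fitted maximal effect; 0% = DMSO-treated cells and -100% = medium-only wells without cells; nearly all actives have a fitted effect of over 30% in size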
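HEK-293-SNCA-luc cells (1500/well) plated 24 h, then exposed 24 h to a dilution series; GF-AFC added 30 min at 37C, fluorescence 405/540 nm; normalised to medium-only and DMSO wells, Hill fit.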
KDM5B inhibitor: Primary screen for KDM5B Histone Demethylases FDH-coupled qHTS; actives 2.6% (n = 220,000); Lysine-specific demethylase 5B (Homo sapiens), Q9UGL1; Potency, µM (highest dose often 57.7 µM), usual class: inhibitors; KDM5B demethylase, FDH-coupled NADH fluorescence (FDH is formaldehyde dehydrogenase); AID 1347165, 2019; further: potency means the concentration at half of the fitted maximal effect; 0% is about no effect; nearly all actives have a fitted effect of over 70% in size
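Coupled FDH/NAD⁺ fluorescence readout. KDM5BΔAP 200 nM final; compound titration, 10 min RT preincubation; substrate mix 12.5 µM H3K4me3, 25 µM 2-OG, 50 µM Fe(II), 100 µM ascorbate, 0.25 mM NAD⁺, 0.25 U/mL FDH; ΔRFU over 30 min.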
The depositor's hits bear a star; i = inactive; ? = inconclusive; . = no result shown; [ ] = dose if it differs, or a comment. Unless noted, the call rests on the fitted dose curve; in most records, active means well fitted curve in the direction sought with a large enough effect; inconclusive means small, poorly fitted or top-dose-only effect, or another doubt; inactive means no such curve, though single readings can be large; an effect the other way counts as inactive or inconclusive.

SMILES	IP6K1 inh	SNCA expr inhib	SNCA viab count	KDM5B inhibitor
COc1nc2nc(CC3CC3)n(C)c2cc1-c1ccncc1	2	68%[87.6 µM]	-1%[87.6 µM]	?
CCc1noc(-c2cccn3c(CNC(=O)Cc4cccc(F)c4)nnc23)n1	8	-14%	-6%	25µM*
C[S+](=O)([O-])Nc1cccc(-c2cc(-c3cccnc3)c3cncn3c2)c1	-11	2%[87.6 µM]	-9%[87.6 µM]	35µM*
O=C(Nc1ccc(C2(C(=O)N3CCN(c4ccccn4)CC3)CCC2)cc1)C1CC1	-3	-18%	-7%	18µM*
Cc1c(C#N)c(NC(=O)CSc2nnnn2C2CC2)n(CC2CCCO2)c1C (configuration not stated)	.	.	.	i
Cc1cc(=O)n(CC(=O)Nc2ccc(Cl)cc2)c(N2CCc3ccccc3C2)n1	17	?	-14%	?
Cc1nn(Cc2ccccc2)c(C)c1[C@@H]1C=C[C@@H](NC(=O)c2ccc(F)c(Cl)c2)C1	-12	?	?	28µM*
COc1ccccc1-c1nc(C(=O)N2CCN(c3ncccn3)CC2)n2ccccc12	-19	?	3%	?
CCc1ccccc1NC(=O)c1cc2c(N3CCSCC3)nc(C)cn2n1	-18	-11%	3%	28µM*
Cn1c(C(=O)NC2CCN(Cc3ccccc3)CC2)cc2c1CCN(Cc1ccccc1)C2	-8	-29%	-2%	20µM*
CCOc1ccc(NS(=O)(=O)c2ccc3nc(-c4ccccc4)[nH]c3c2)cc1	-22	-21%	-3%	i
Cc1ccc(-c2ccccc2CN2CCC(C(=O)NCC(F)F)CC2)cc1Cl	-3	.	.	.
COc1ccc(C(=O)N2CCCC3(C2)Nc2cccnc2NC3=NCc2ccccc2)cc1 (configuration not stated)	0	?	-1%	28µM*
CNC(=O)c1cc(-c2cccc(NC(C)=O)c2)cc2c1OCCN2Cc1cccnc1	5	79%[87.6 µM]	-8%[87.6 µM]	?
Cc1ccc2nc3c(n2c1)C(c1ccccc1OCCN(C)C)CC(=O)NC3 (configuration not stated)	-3	-1%	0%	32µM*
O=C(NC1CCCN(c2cc(-c3ccccc3)[nH]n2)C1)c1ccc2nc[nH]c2c1 (configuration not stated)	0	35%	-4%	i
CCc1ccc(N2CC(c3noc(-c4ccc(OC)c(F)c4)n3)CC2=O)cc1 (configuration not stated)	34	30%	8%	32µM*
Cc1nnc2ccc(N3CCC(NC(=O)C4CC4)CC3)nn12	1	.	.	.
CN(C)C(=O)NC1CCN(c2nccc(Nc3ccccc3Cl)n2)CC1	1	-5%	4%	.
COCCn1c2c(c(=O)n1-c1ccccc1)CCN(Cc1ccncc1Cl)C2	21	-26%[87.6 µM]	-6%[87.6 µM]	35µM*
O=C(NCCN1CCCC1)c1ccc(-c2ccc(N3CCSCC3)nc2)cc1	-7	25%	-14%	25µM*
COc1ccc([C@@H]2CN(c3ncccc3C#N)C[C@H]2NC(C)=O)cc1	4	4%	6%	28µM*
CCCCCNc1ncnc2c1CN(c1ccccc1F)C(=O)CN2C	-7	-3%	-2%	i
O=C(NCc1nnc2ccc(-c3ccc(F)cc3)nn12)c1cccc(C(F)(F)F)c1	12	-5%	-14%	28µM*
O=C(Nc1cc(F)cc(F)c1)N1CCCC2(C1)Nc1cccnc1NC2=NC1CCCC1 (configuration not stated)	0	-17%	-14%	14µM*
SMILES	IP6K1 inh	SNCA expr inhib	SNCA viab count	KDM5B inhibitor
CCc1nc(C)cc(-c2cc(OC)c(OC)c(OC)c2)n1	34	17%	-3%	25µM*
CCc1noc(-c2ccn3c(CNC(=O)c4ccncc4)nnc3c2)n1	5	?	6%	25µM*
COc1ccc(OC)c(CN2CC[C@@H]3OCC(=O)N(C(C)C)[C@H]3CC2)c1	1	-1%[87.6 µM]	-6%[87.6 µM]	i
Cc1ccc(C(=O)Nc2ccc(C(O)(C(F)(F)F)C(F)(F)F)cc2)cc1	.	.	.	i
COCCNC(=O)c1nc(-c2ccsc2)c2ccccn12	-5	58%[87.6 µM]	8%[87.6 µM]	40µM*
O=C1NCCCC[C@@H]1Nc1ccc(-c2nc(COc3ccccc3)no2)cn1	3	16%	3%	28µM*
Cc1cccc(NC(=O)c2cc3c(N4CCSCC4)nc(C)cn3n2)c1	1	47%	-4%	32µM*
CCOCC1(C)COc2ccc(C(=O)NCCc3ccccc3)cc2N1 (configuration not stated)	-10	71%[87.6 µM]	7%[87.6 µM]	40µM*
CC(NC(=O)COc1ccc(F)cc1)C(=O)N1CCN(c2ccccn2)CC1 (configuration not stated)	12	?	-12%	28µM*
Cc1cc(NC(=O)CCc2ncc(-c3ccccc3Cl)o2)no1	.	.	.	i
COc1ccccc1-c1nc(C(=O)NC2CC2)n2ccncc12	4	14%[87.6 µM]	6%[87.6 µM]	35µM*
COc1ccc(Cn2c(C3CCN(C(=O)c4sccc4C)CC3)n[nH]c2=O)cc1	9	0%	12%	i
CC(CNC(=O)Cc1n[nH]c(=O)c2ccccc12)c1ccccc1 (configuration not stated)	.	.	.	i
COc1cncc(N2C[C@H]3[C@H](C2)[S+](=O)([O-])C(C)(C)C(=O)N3Cc2ccccc2)c1	-5	?	-9%[87.6 µM]	7.1µM*
N#Cc1cccnc1N1CCN(Cc2cn(-c3ccccc3)nn2)CC1	-12	-12%	-2%	22µM*
COc1ccc(CNC(=O)c2cc(-c3cccc(F)c3)nc3c2cnn3C)cc1	3	.	.	.
COc1ccc(Nc2cc3c(cn2)NCCN(Cc2ccccc2)C3)cc1	-19	?	?	?
COc1ccc(-c2cc3nc4c(c(=O)n3[nH]2)CN(C(=O)CC(C)C)CC4)cc1	2	-18%	1%	?
COc1ccc(CN2CCNc3cnc(OCc4cccnc4)cc3C2)cc1	-16	-20%[87.6 µM]	-1%[87.6 µM]	28µM*
C=CCOC(=O)C1=C(C)N=C2SC=C(CC(=O)N3CCCC3)N2C1c1ccccc1Cl (configuration not stated)	9	8%	-13%	28µM*
COc1ccc(C)cc1NC(=O)CN1C(=O)NC2(CCS(=O)(=O)CC2)C1=O	0	8%	6%	i
O=C(CN1CCCCCC1)N1CCC(N2C(=O)C3(CCCC3)C2c2ccccc2)CC1 (configuration not stated)	13	50%	8%[12.5 µM]	i
Cc1noc(C)c1-c1cc2cc(CO)oc2c(-c2cccc(OC(C)C)c2)n1	-17	0%[87.6 µM]	-13%[87.6 µM]	25µM*
Cc1cccc(C(=O)N2CCCC(c3noc(-c4cc5c(=O)[nH]c(C)cn5n4)n3)C2)c1 (configuration not stated)	0	?	-11%	i
O=C(N1CCC(C(=O)N2CCc3ccccc32)CC1)N1CC2CC(C1)[C@H]1CCCC(=O)N1C2 (some centres not stated)	4	30%	-8%	i
COc1ccc(C(=O)NC2CCN(c3cc(-c4ccc(OC)cc4)[nH]n3)CC2)cc1	15	11%	-10%	?
